Compounds without any hit were thinned out: in the full panel of roughly 83,000, 20% have a hit.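 For each line, cells grew in 96-well plates with the test compound present at a single concentration for 48 hours.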 Active and inactive are the calls of the source.
The compounds below were run on NCI-H23 lung (assay: NCI-60 one-dose screen, 48 h (100 = growth as untreated, 0 = no growth, -100 = all killed)). Conditions: 10 µM unless noted.
Method: Growth inhibition of the NCI-H23 human Non-Small Cell Lung tumor cell line is measured as a screen for anti-cancer activity. Cells are grown in 96 well plates and exposed to the test compound for 48 hours. Compounds are tested at a single concentration, which is 10^-5 M for most compounds. The reported endpoint is percent growth (GI% or GIPRCNT), where numbers from 0 - 100% represent growth inhibition, and numbers from -100% - 0 represent cell death. For example, a value of 40 represents 60% growth inhibition. A value of 0 means no net growth occurred over the course of the experiment. A value of -40 indicates 40% of cells at the beginning of the experiment died by the end of the experiment. A value of -100 means all cells are dead at the end of the experiment.
NCI-60 Human Tumor Cell Lines Screen was performed using the standard one-dose NCI protocol, which is described in more detail at https://dtp.cancer.gov/discovery_development/nci-60/default.htm.
Compounds with GIPRCNT values below 10 were considered active. Activity score was based on GIPRCNT using the following formula: […]
Score is 0 for GIPRCNT values of 100 or above, 50 for GIPRCNT values of 0, and 100 for GIPRCNT values of -100.
In the case of COc1ccc(-c2c(C)noc2-c2ccc(O)cc2O)cc1, the growth is reported as 81.4% (inactive). With COc1ccc2nc3cc(Cl)ccc3c(N3CCN(c4ccnc(N5CCN(C)CC5)n4)CC3)c2c1 the growth was 34.6% (inactive). In the case of CCCCCCCCOC(=O)CC[C@@H](C)[C@H]1CC[C@H]2[C@@H]3[C@H](OC(=O)CCN)C[C@@H]4C[C@H](OC(=O)CCN)CC[C@]4(C)[C@H]3C[C@H](OC(=O)CCN)[C@]12C, the growth is reported as 90.3% (inactive). With COc1cccc(-c2cn3c(ccc4ccccc43)n2)c1 the growth was 49.8% (inactive). CCCCCC(=O)N(CCCC)CCCC was tested, and the growth was 107% (inactive). For C=CC[N+]1(CC)CCN=C1CCCCCCCCCCCCCCCCC (stereo not given), the growth was -92.9% (active). In the case of Cn1cc(-c2nc(-c3c[nH]c4ccccc34)cs2)c2cccnc21, the growth is reported as 49.6% (inactive). In the case of O=c1c2cccc3c(Nc4ccccn4)ccc(c32)c2nc3ccccc3n12, the growth is reported as 60.6% (inactive). COc1ccc(CCN2CCCn3c2nc2ccccc2c3=O)cc1 was tested, and the growth was 32.7% (inactive). CC(C)c1c(C(=O)Nc2ccccc2)c(-c2ccccc2)c(-c2ccc(F)cc2)n1CC[C@@H]1CC=CC(=O)O1 was tested, and the growth was 1.14% (active). In the case of CCOC(=O)C(=Cc1ccccc1F)C(=O)OCC, the growth is reported as 99.2% (inactive). With NC1=CC(=O)C(=O)c2ccccc21 the growth was 72.7% (inactive). With COc1cc(-c2nc3ccccc3s2)ccc1NC(=O)COc1ccc(Cl)cc1 the growth was 38.3% (inactive). COc1cc(C2CC(=O)Nc3c2cnn3Cc2ccco2)cc2c1OCCO2 (stereo not given) was tested, and the growth was 96.6% (inactive). In the case of c1ccc(-c2nc(N3CCOCC3)c3c4c(sc3n2)CCCCC4)nc1, the growth is reported as 66.9% (inactive). For O=C(/C=C/c1cccc(Br)c1)c1ccccc1, the growth was 98.7% (inactive). For COc1cnc2c(c1)C(=O)c1c-2n(CCCN2CCNCC2)c(=O)c2cc([N+](=O)[O-])ccc12, the growth was -63.6% (active). For Nc1c(C(=O)Nc2cccc3c2OCCO3)sc2nc3c(cc12)C(=O)CCC3, the growth was 46.4% (inactive). For C=C1CCC2C3(C)COC(C)(C)OC3CCC2(C)C1C/C=C1/C(=O)OCC1OC(C)=O (stereo not given), the growth was 50.4% (inactive). With O=C(CN1CCN(c2cc3c(cc2F)c(=O)c(C(=O)N/N=C/c2ccccc2)cn3C2CC2)CC1)N/N=C\c1ccccc1 the growth was 94.5% (inactive). In the case of CCc1ccccc1NC(=O)c1sc2nc3c(cc2c1N)C(=O)CCC3, the growth is reported as 38.2% (inactive). For CCCCCCCCCc1cc(CN2CCCCC2)c(O)c(CN2CCCCC2)c1, the growth was 39.4% (inactive). In the case of COc1cc(-c2cnc3nonc3n2)c(OC)c2c1OCO2, the growth is reported as 95.4% (inactive). In the case of O=C(Nc1ccc(Nc2cc(Nc3ccccc3)ncn2)cc1)Nc1cc(C(F)(F)F)ccc1F, the growth is reported as 77.5% (inactive). CCCCCCCCCCCCCC1=NCCN1CCO was tested, and the growth was 72% (inactive). For CCOC(=O)CC(C)=N, the growth was 118% (inactive). For Cn1c2ccccc2c2c3c(c4c5ccccc5[nH]c4c21)C(=O)N(N)C3=O, the growth was 46.1% (inactive). COc1cc(NCCCCN=C(N)NC(N)=NC(C)C)c2ncccc2c1 was tested, and the growth was -31.5% (active). In the case of CN1CCOCCOCCOc2ccccc2NC(=O)c2nc(cnc2N)-c2ccc(cc2)S1(=O)=O, the growth is reported as 34.5% (inactive). In the case of COCCOC(=O)C1=C(C)NC(=S)NC1c1ccc2c(c1)OCO2 (stereo not given), the growth is reported as 96.2% (inactive). For CN1CCN(Cc2ccc(NC(=O)c3[nH]ncc3Nc3ccnc4ccsc34)cc2)CC1, the growth was 15.4% (inactive). O=C1CC(c2nc3ccccc3s2)CN1C1CCCCC1 (stereo not given) was tested, and the growth was 90.4% (inactive). In the case of Cc1ccc2c(c1)C(=O)/C(=C/c1ccc(OCC(=O)c3ccccc3)cc1)O2, the growth is reported as 84.7% (inactive). CN1CCCCC1CCN1c2ccccc2Sc2ccc(Cl)cc21 (stereo not given) was tested, and the growth was 77.4% (inactive). For C[C@@H]1CC[C@@H]2[C@@H]1[C@H](OC(=O)/C=C/c1ccccc1)[C@]1(c3ccccc3)C[C@@H](OC(=O)CO)[C@@]2(C)O1, the growth was 102% (inactive). With Cc1nc2nc(N)nc(N)c2nc1C the growth was 91.5% (inactive). In the case of CC(=O)/C(=C/c1cccc(Cl)c1)C(=O)c1ccccc1, the growth is reported as 90.2% (inactive). COC1/C=C\OC2(C)Oc3c(C)c(O)c4c(O)c(c(CN(C)CCO)c(O)c4c3C2=O)NC(=O)/C(C)=C\C=C/C(C)C(O)C(C)C(O)C(C)C(OC(C)=O)C1C (stereo not given) was tested, and the growth was 91.9% (inactive). In the case of COCCCNc1nc(NC(=O)c2ccc(F)cc2C)cc(-c2cccnc2)n1, the growth is reported as 107% (inactive). For C(=N\Nc1nnn(Cc2ccccc2)n1)/c1ccccc1, the growth was 53.1% (inactive).

Source: PubChem BioAssay (NCI)
